Bioassay records from PubChem.
Rows were chosen to be rich in hits. Some 32% of all compounds tested hit in one or more screens of this group.
CYP2C19 inh = blockers of cytochrome P450 2C19 activity – biochemical, luminescence, ADME assay, primary screen. P33261. CYP2C19 Supersomes, luciferin-H EGE luminescence, 30 min. inhibition, % at 5 µM. hit rate 21% among 96,000. AID 778, 2007;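 active = CYP2C19 inhibition above a set limit at 5 µM in the primary screen, cut at about 50% in these data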
Target sequence (P33261 whole entry, looked up): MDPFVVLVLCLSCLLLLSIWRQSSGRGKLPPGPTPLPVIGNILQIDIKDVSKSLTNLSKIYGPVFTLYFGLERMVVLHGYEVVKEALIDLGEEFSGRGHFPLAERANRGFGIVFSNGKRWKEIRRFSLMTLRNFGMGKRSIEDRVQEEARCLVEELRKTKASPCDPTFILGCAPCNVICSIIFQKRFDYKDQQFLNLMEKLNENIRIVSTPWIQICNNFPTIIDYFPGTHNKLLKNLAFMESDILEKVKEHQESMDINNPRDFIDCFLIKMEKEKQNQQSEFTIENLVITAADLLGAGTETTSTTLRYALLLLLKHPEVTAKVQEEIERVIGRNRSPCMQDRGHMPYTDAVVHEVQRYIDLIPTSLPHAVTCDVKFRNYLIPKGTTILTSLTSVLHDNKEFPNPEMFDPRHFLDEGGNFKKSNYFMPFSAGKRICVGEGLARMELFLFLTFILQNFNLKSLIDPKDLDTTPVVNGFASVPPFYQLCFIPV
CYP2C19 activ = human CYP2C19 activators, primary screen, biochemical, luminescence. 96,000 tested, under 10 active. activation factor at 5 µM. recombinant CYP2C19, luciferin-H EGE luminescence; hits give high values; 0 = fully inhibited enzyme, 1 = untreated enzyme;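 active = activation factor of at least 2 at 5 µM in the primary screen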
CYP2C9 inhib = blockers of cytochrome P450 2C9 activity – biochemical, luminescence, ADME assay, primary screen; CYP2C9 Supersomes, luciferin-H conversion; inhibition, % at 5 µM; hit rate 20% among 96,000; AID 777, 2007;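 active = blocking of liver enzyme CYP2C9 beyond about 50% at 5 µM, limit read from the data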
PostGolgi yeast = phenotypic screen on post-Golgi transport, primary screen; hit rate 0.9% among 98,000; inhibition, % at 10 µM; post-Golgi transport phenotypic cell assay;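 also: yeast cells grown in 1536-well plates; yeast grown about 18 h at 30C before absorbance read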
PostGolgi ctrl = growth inhibition of yeast control strain, primary screen, counter-screen for post-Golgi transport modulator project. efflux-deficient yeast background strain, growth absorbance A615, 16 h. inhibition, % at 10 µM. hit rate 5% among 98,000
CYP2C9 activ = human CYP2C9 activators, primary screen, biochemical, luminescence. recombinant CYP2C9, luciferin-H conversion; hits give high values; factor 1 = untreated enzyme, 0 = blocked. hit rate 1.4% among 96,000. activation factor at 5 µM. AID 1024, 2008;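 active = activation factor of 2 or more for CYP2C9 at a 5 µM dose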
A number is an active result; i = inactive; nt = not tested or not shown. Rule as the data show it, unless noted: active = inhibition above about 30%; inactive = the rest.

SMILES	CYP2C19 inh	CYP2C19 activ	CYP2C9 inhib	PostGolgi yeast	PostGolgi ctrl	CYP2C9 activ
O=C(c1ccc(CS(=O)(=O)c2cccc(C(F)(F)F)c2)o1)N1CCN(c2ccccn2)CC1	53.5	i	60.3	i	i	i
COc1cc(CNCCO)ccc1OC1CCCC1	i	i	i	i	i	i
Fc1cc2ncn(Cc3ccccc3)c2cc1F	i	i	i	i	i	i
COc1ccc(N(CC(=O)Nc2cc(C)ccc2C)S(=O)(=O)c2c(C)nn(C)c2C)cc1	55	i	i	i	i	i
CCOC(=O)N1CCN(c2ncnc3c2[nH]c2ccc(OC)cc23)CC1	56.0	i	i	i	36.5	i
CCOc1cc(/C=C(\C#N)c2[nH]nc(N)c2C#N)ccc1O	60	i	i	i	i	i
CCc1ccc(NSc2ccccc2[N+](=O)[O-])cc1	65	i	i	i	i	i
O=C(NNC(=O)c1ccccc1-n1cccc1)c1ccc(Cl)c(Cl)c1	50	i	i	i	i	i
Cc1cccc(Cc2cnc(NC(=O)c3ccc(C)o3)s2)c1	i	i	i	i	i	i
O=c1c2cc(F)ccc2[nH]c(=S)n1CCCN1CCOCC1	67	i	i	i	i	i
Cn1c(Cn2nnc3ccccc32)nnc1SCC(N)=O	i	i	i	i	i	i
CC(NC(=O)Cn1cnc2c1c(=O)n(C)c(=O)n2C)c1ccccc1 (stereo unspecified)	i	i	i	i	i	i
O=C(NCc1ccco1)c1nn2c(C(F)(F)F)cc(-c3cccs3)nc2c1Cl	i	i	55	i	i	i
N#Cc1c(N)nc2c3c(sc(=N)c2c1N)NC(=O)CC3c1c(F)cccc1Cl (stereo unspecified)	i	i	i	i	i	i
COc1cccc(NC(=O)CCN2CCC(C(N)=O)CC2)c1	i	i	i	i	i	i
CN(C)S(=O)(=O)c1ccc(C(=O)Nc2ccc(OCC(=O)N3CCOCC3)cc2)cc1	i	i	i	i	i	i
COC(=O)c1ccc(C2C(Oc3ccccc3)C(=O)N2CCc2ccc(OC)c(OC)c2)cc1 (stereo unspecified)	i	i	i	i	i	i
COc1ccccc1NC(=O)c1nn(C)cc1Br	i	i	i	i	36	2.2
CC(/C=N/NC(=O)c1cccnc1)=C\c1ccco1	i	i	i	i	i	i
c1c2c(cc3sc(N4CCOCC4)nc13)OCCO2	87.3	i	i	i	i	i
COCCNC(=O)Cn1c(=O)n(C)c2ccccc21	i	i	i	i	i	i
COc1ccc(N=C2C(=Nc3ccc(OC)cc3)N(c3ccc(OC)cc3)C(=S)N2c2ccccc2)cc1	i	i	77.9	i	i	i
Cc1cc([N+](=O)[O-])ccc1NC(=S)NC(=O)Cc1ccccc1	i	i	i	i	30.1	i
COc1ccc(Br)cc1C(=O)Nc1cccc(C)c1	i	i	i	i	i	i
Cc1cc(C)n(-c2nc(Nc3ccccc3C)nc(-n3nc(C)cc3C)n2)n1	i	i	i	i	53	i
SMILES	CYP2C19 inh	CYP2C19 activ	CYP2C9 inhib	PostGolgi yeast	PostGolgi ctrl	CYP2C9 activ
COc1ccc(Cl)cc1NC(=O)COC(=O)CCNC(C)=O	i	i	i	i	i	i
COc1ccccc1-c1nnc(N(C)C(=O)C2CCCO2)s1 (stereo unspecified)	i	i	i	i	i	i
O=C(CC1COc2ccccc2O1)NC1CCCCC1 (stereo unspecified)	i	i	i	i	i	i
Cc1ccc(OCC(=O)NCc2cccs2)cc1	71.3	i	i	i	i	i
CCOc1ccccc1C1C(C(=O)OC)=C(N)OC2=C1C(=O)CCC2 (stereo unspecified)	93	i	70	i	i	i
CN(C(=S)Nc1ccccc1F)C1(c2ccccc2Cl)CCCCC1=O (stereo unspecified)	82	i	i	i	i	i
CCOC(=O)N1CCC(n2c(SCC(=O)Nc3ccccc3OC)nc3ccccc3c2=O)CC1	90	i	95	i	i	i
CCCCN(CCCC)S(=O)(=O)c1ccc(C(=O)Nc2nnc(CSC)o2)cc1	i	i	i	i	i	i
CCC(C)NCc1ccc(C(=O)OC)o1 (stereo unspecified)	i	i	i	i	i	i
Cc1ccc(C(=O)NCC(C)(C)N2CCOCC2)s1	55.2	i	i	i	i	i
COc1ccc(NC(=O)c2ccc(COc3ccccc3)o2)cc1	i	i	i	i	i	i
Cc1ccc(S(=O)(=O)N2CCOCC2)cc1NC(=O)c1cc2c(s1)CCC2	52	i	64	i	i	i
N/C(CCN1CCCCC1)=N/O	i	i	i	i	i	i
O=C(c1ccco1)N1CCN(c2ncnc3c2oc2ccccc23)CC1	61.5	i	i	i	i	i
CCCn1nnnc1SCC(=O)NCc1cccs1	73	i	i	i	i	i
O=C1NC2(CCCc3ccccc32)C(=O)N1Cc1nnc(-c2ccccc2Br)o1 (stereo unspecified)	i	i	i	i	i	i
CC(Oc1ccccc1)C(=O)Nc1nc2c(s1)C(=O)CC(C)(C)C2 (stereo unspecified)	57	i	61	i	i	i
Cc1ccc(C(=O)Nc2sc(C)c(-c3ccccc3)c2C(N)=O)cc1[N+](=O)[O-]	i	i	i	i	i	i
COc1cc(C(=O)Nc2ccc(S(=O)(=O)Nc3nccc(C)n3)cc2)cc(OC)c1OC	i	i	i	i	i	i
Nc1nc(SCC(=O)NCC2CCCO2)n[nH]1 (stereo unspecified)	i	i	i	i	i	i
CCSC1=C(C#N)C2(CCCCC2)C(C#N)=C(N)N1	59	i	84	i	i	i
CC1CN(C(=O)CN2C(=O)c3ccccc3C2=O)CC(C)O1 (stereo unspecified)	i	i	i	i	i	i
CCc1cccc(CC)c1N(COC)C(=O)Cn1nnc2ccccc21	82	i	100	i	i	i
CCOC(=O)c1sc(NC(=O)c2cc3c(C)nn(-c4ccccc4)c3s2)nc1C	i	i	i	nt	nt	i
CCN(CCCNC(=O)CCc1nc(-c2ccc(C)cc2)no1)c1cccc(C)c1	i	i	52.3	i	35.7	i
C=CCN1CCN(C(CC(C)C)c2nnnn2CCOC)CC1 (stereo unspecified)	i	i	i	i	i	i
